# Several values for one entry are separate records, joined by “and”; a condition that tells them apart may be missing. Equal values may be shown once. Results filed as inconclusive are left out. A call without a number means that no potency is given here. More than one record can exist for a structure, and the calls need not agree. Activity calls are given as the source filed them. Calls follow the shape of the dose curve; as a rule, active = well fitted curve in the direction sought with a large enough effect in the repeat runs; inconclusive = weak or mixed curves; inactive = no such curve, though single readings can be large; an effect the other way counts as inactive or inconclusive.
# Legend:
# [1] = qHTS RealTime-Glo MT Cell Viability Assay in HEK293 cells - 16 hour (AID 1224872); also: nearly all actives have a fitted effect of over 50% in size; also: potency is read from the fitted curve at half-maximal effect
# How it was run: (§1)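 Viability tracked continuously by luminescence as live cells reduce a prosubstrate for NanoLuc; HEK293 cells preincubated 5 h, compound-treated at 37 C, and read at 0, 8, 16, 24, 32 and 40 h.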
# [2] = qHTS RealTime-Glo MT Cell Viability Assay in HepG2 cells - 8 hour (AID 1224873); also: nearly all actives have a fitted effect of over 55% in size; also: potency is read from the fitted curve at half-maximal effect
# How it was run: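 HepG2 cells (600/well) mixed with RealTime-Glo MT reagent, settled 5 h at 37 C/5% CO2 before compound addition. Nonlytic NanoLuc luminescence from viable-cell prosubstrate reduction read repeatedly during 40 h treatment at 37 C.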
# [3] = qHTS RealTime-Glo MT Cell Viability Assay in HEK293 cells - 40 hour (AID 1224874); details: RealTime-Glo luminescence; max response: stronger effect = lower value; also: nearly all actives have a fitted effect of over 50% in size; also: potency is read from the fitted curve at half-maximal effect
# How it was run: (§2)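 Cells were seeded together with NanoLuc luciferase and a prosubstrate that viable cells reduce to a luciferase substrate. After a 5 h incubation at 37 C/5% CO2, compounds were added and luminescence was measured repeatedly during 40 h of treatment.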
# [4] = A CellTox Green Cytotoxicity Assay to monitor cytotoxicity in HEK293 cells - 24 hour (AID 1224875); also: nearly all actives have a fitted effect of over 45% in size; also: potency is read from the fitted curve at half-maximal effect
# How it was run: (§3)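 Nonlytic real-time cytotoxicity: HEK293 + CellTox Green reagent plated, 5 h preincubation, pintool compound addition (23 nL in DMSO), 37 C for 40 h, fluorescence measured at successive time points.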
# [5] = A CellTox Green Cytotoxicity Assay to monitor cytotoxicity in HepG2 cells - 16 hour (AID 1224876); also: nearly all actives have a fitted effect of over 45% in size; also: potency is read from the fitted curve at half-maximal effect
# How it was run: (§4)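 Read-out is fluorescence of a cyanine dye excluded from live cells that stains DNA of dead HepG2 cells, with signal proportional to cytotoxicity. Plates were read at 0, 8, 16, 24, 32 and 40 h after compound addition.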
# [6] = qHTS RealTime-Glo MT Cell Viability Assay in HepG2 cells - 32 hour (AID 1224877); also: nearly all actives have a fitted effect of over 55% in size; also: potency is read from the fitted curve at half-maximal effect
# How it was run: (§5)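 Viability was tracked continuously by NanoLuc luminescence from prosubstrate reduced by living HepG2 cells, at successive time points over 40 h of compound exposure. Cells with reagent were preincubated 5 h at 37 °C before compound addition.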
# [7] = A CellTox Green Cytotoxicity Assay to monitor cytotoxicity in HepG2 cells - 24 hour (AID 1224878); also: nearly all actives have a fitted effect of over 45% in size; also: potency is read from the fitted curve at half-maximal effect
# How it was run: as §4
# [8] = A CellTox Green Cytotoxicity Assay to monitor cytotoxicity in HepG2 cells - 40 hour (AID 1224879); also: nearly all actives have a fitted effect of over 40% in size; also: potency is read from the fitted curve at half-maximal effect
# How it was run: as §4
# [9] = qHTS RealTime-Glo MT Cell Viability Assay in HEK293 cells - 0 hour (AID 1224880); also: top concentration of the series differs between compounds; nearly all actives have a fitted effect of over 45% in size
# How it was run: as §2
# [10] = A CellTox Green Cytotoxicity Assay to monitor cytotoxicity in HEK293 cells - 32 hour (AID 1224881); also: nearly all actives have a fitted effect of over 40% in size; also: potency is read from the fitted curve at half-maximal effect
# How it was run: as §3
# [11] = A CellTox Green Cytotoxicity Assay to monitor cytotoxicity in HepG2 cells - 0 hour (AID 1224882); also: nearly all actives have a fitted effect of over 35% in size
# How it was run: as §4
# [12] = A CellTox Green Cytotoxicity Assay to monitor cytotoxicity in HepG2 cells - 32 hour (AID 1224883); also: nearly all actives have a fitted effect of over 50% in size; also: potency is read from the fitted curve at half-maximal effect
# How it was run: as §4
# [13] = A CellTox Green Cytotoxicity Assay to monitor cytotoxicity in HEK293 cells - 8 hour (AID 1224884); also: nearly all actives have a fitted effect of over 35% in size
# How it was run: as §3
# [14] = qHTS RealTime-Glo MT Cell Viability Assay in HEK293 cells - 24 hour (AID 1224886); also: nearly all actives have a fitted effect of over 50% in size; also: potency is read from the fitted curve at half-maximal effect
# How it was run: as §1
# [15] = qHTS RealTime-Glo MT Cell Viability Assay in HEK293 cells - 8 hour (AID 1224887); also: nearly all actives have a fitted effect of over 50% in size; also: potency is read from the fitted curve at half-maximal effect
# How it was run: as §2
# [16] = A CellTox Green Cytotoxicity Assay to monitor cytotoxicity in HEK293 cells - 16 hour (AID 1224888); also: nearly all actives have a fitted effect of over 35% in size
# How it was run: as §3
# [17] = A CellTox Green Cytotoxicity Assay to monitor cytotoxicity in HepG2 cells - 8 hour (AID 1224890); also: nearly all actives have a fitted effect of over 45% in size; also: potency is read from the fitted curve at half-maximal effect
# How it was run: as §4
# [18] = A CellTox Green Cytotoxicity Assay to monitor cytotoxicity in HEK293 cells - 40 hour (AID 1224871); also: nearly all actives have a fitted effect of over 45% in size
# How it was run: as §3
# [19] = qHTS RealTime-Glo MT Cell Viability Assay in HepG2 cells - 16 hour (AID 1224885); also: nearly all actives have a fitted effect of over 50% in size; also: potency is read from the fitted curve at half-maximal effect
# How it was run: as §5
# [20] = qHTS RealTime-Glo MT Cell Viability Assay in HepG2 cells - 0 hour (AID 1224889); also: nearly all actives have a fitted effect of over 50% in size
# How it was run: as §5
smiles,measurement,setting,value
NC(=O)c1ccncc1,Potency,[1],inactive
same,Potency,[2],inactive
same,max response,[3],6.51% (inactive)
same,Potency,[4],inactive
same,Potency,[5],inactive
same,Potency,[6],inactive
same,Potency,[7],inactive
same,Potency,[8],inactive
same,Potency,[9],inactive
same,Potency,[10],inactive
same,Potency,[11],inactive
same,Potency,[12],inactive
same,Potency,[13],inactive
same,Potency,[14],inactive
same,Potency,[15],inactive
same,Potency,[16],inactive
same,Potency,[17],inactive
O=C1Cc2cc(Cl)ccc2N1,Potency,[18],inactive
same,Potency,[4],inactive
same,Potency,[5],inactive
same,Potency,[6],inactive
same,Potency,[7],inactive
same,Potency,[9],inactive
same,Potency,[10],inactive
same,Potency,[11],inactive
same,Potency,[12],inactive
same,Potency,[13],inactive
same,Potency,[19],inactive
same,Potency,[14],inactive
same,Potency,[16],inactive
same,Potency,[20],inactive
same,Potency,[17],inactive
CCCCN(CCCC)C(C(N)=O)c1ccc(OC)cc1 (configuration not stated),Potency,[1],inactive
same,Potency,[2],inactive
same,max response,[3],-24.8% (inactive)
same,Potency,[4],inactive
same,Potency,[5],inactive
same,Potency,[6],inactive
same,Potency,[7],inactive
same,Potency,[9],inactive
same,Potency,[10],inactive
same,Potency,[11],inactive
same,Potency,[12],inactive
same,Potency,[13],inactive
same,Potency,[19],inactive
same,Potency,[14],inactive
same,Potency,[15],inactive
same,Potency,[16],inactive
C[C@]12CC[C@@H]3c4ccc(O)cc4CC[C@H]3[C@@H]1CC[C@@H]2OC(=O)CCC1CCCC1,Potency,[1],49 µM (active)
same,Potency,[2],49 µM (active) and inactive
same,Potency,[3],43.6 µM (active)
same,Potency,[4],54.9 µM (active)
same,Potency,[5],49 µM (active) and 19 µM (active)
same,Potency,[6],54.9 µM (active) and inactive
same,Potency,[7],49 µM (active) and 23.9 µM (active)
same,Potency,[8],54.9 µM (active) and 26.8 µM (active)
same,Potency,[9],inactive
same,Potency,[10],54.9 µM (active)
same,Potency,[11],inactive
same,Potency,[12],49 µM (active) and 23.9 µM (active)
same,Potency,[13],inactive
same,Potency,[19],49 µM (active) and inactive
same,Potency,[14],43.6 µM (active) and inactive
same,Potency,[15],49 µM (active) and inactive
same,Potency,[20],inactive
same,Potency,[17],49 µM (active)
CCN(CC)CCNC(=O)COc1ccc(OC)cc1,Potency,[1],inactive
same,Potency,[2],inactive
same,max response,[3],13.7% (inactive)
same,Potency,[4],inactive
same,Potency,[5],inactive
same,Potency,[6],inactive
same,Potency,[7],inactive
same,Potency,[8],inactive
same,Potency,[9],inactive
same,Potency,[10],inactive
same,Potency,[11],inactive
same,Potency,[12],inactive
same,Potency,[13],inactive
same,Potency,[19],inactive
same,Potency,[14],inactive
same,Potency,[15],inactive
same,Potency,[16],inactive
same,Potency,[20],inactive
same,Potency,[17],inactive
CC(=O)Nc1ccc(C)cc1C,Potency,[1],inactive
same,Potency,[2],inactive
same,max response,[3],-0.695% (inactive)
same,Potency,[5],inactive
same,Potency,[6],inactive
same,Potency,[7],inactive
same,Potency,[8],inactive
same,Potency,[9],inactive
same,Potency,[11],inactive
same,Potency,[12],inactive
same,Potency,[13],inactive
same,Potency,[19],inactive
same,Potency,[14],inactive
same,Potency,[15],inactive
same,Potency,[16],inactive
same,Potency,[20],inactive
same,Potency,[17],inactive
CCn1cc(C(=O)O)c(=O)c2cc(F)c(N3CCNCC3)cc21,Potency,[1],inactive
same,Potency,[2],inactive
same,max response,[3],11.4% (inactive)
same,Potency,[4],inactive
same,Potency,[5],inactive
same,Potency,[6],inactive
same,Potency,[7],inactive
same,Potency,[9],inactive
same,Potency,[10],inactive
same,Potency,[12],inactive
same,Potency,[13],inactive
same,Potency,[14],inactive
same,Potency,[15],inactive
same,Potency,[16],inactive
same,Potency,[17],inactive

# Source: PubChem BioAssay (Tox21)
